{
  "source": "PubChem BioAssay (EPA / NIEHS)",
  "note": "Calls of active or inactive are those of the source. The calls were made as follows: active = hit-call score of the fitted dose curve at least 0.9, where 1 is the maximum; inactive = score below 0.9.",
  "data": [
    {"assay": "APR_HepG2_CellCycleArrest_24hr: Apredica 24-hour HepG2 Assay for Cell Cycle Arrest (AID 2282905)", "details": "imaging, actives raise or lower the signal", "in_short": "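HepG2, 24 hr dosing, 10-pt 0.39–200 uM in duplicate, 0.5% DMSO. Fixed 3.7% formaldehyde, permeabilized 0.5% Triton X-100, Hoechst 33342 2 ug/mL. Imaged 20x; nuclear DNA content quantified; bidirectional fit vs DMSO.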", "values": [
      {"smiles": "OCCO", "outcome": "inactive"},
      {"smiles": "Cc1cc(F)ccc1-c1cc(N2CC[C@@H](O)[C@H]2CO)ncc1N(C)C(=O)C(C)(C)c1cc(C(F)(F)F)cc(C(F)(F)F)c1", "outcome": "inactive"},
      {"smiles": "CC(O)CC(C)(C)O", "note": "(centres undefined)", "outcome": "inactive"},
      {"smiles": "CC1(C)NC(=O)N(c2ccc([N+](=O)[O-])c(C(F)(F)F)c2)C1=O", "outcome": "inactive"},
      {"smiles": "CCCCOC(=O)c1ccc(O)cc1", "outcome": "inactive"},
      {"smiles": "Oc1ccccc1", "outcome": "inactive"},
      {"smiles": "CC(C)(C)c1cc(/C=C2\\SC(N)=NC2=O)cc(C(C)(C)C)c1O", "AC50": "64.9 µM (active)"},
      {"smiles": "O=C=NCCCCCCN=C=O", "outcome": "inactive"},
      {"smiles": "NCc1cccc(C2CCN(C(=O)c3ccc(C#Cc4ccccc4F)o3)CC2)c1", "outcome": "inactive"},
      {"smiles": "CN(C)C(=O)C1(N2CCCCC2)CCN(CC[C@@]2(c3ccc(Cl)c(Cl)c3)CN(C(=O)c3ccccc3)CCO2)CC1", "outcome": "inactive"},
      {"smiles": "Cc1occc1C(=O)Nc1ccc(C(=O)N2CCC(F)(F)/C(=C\\C(=O)N3CCC(N4CCCCC4)CC3)c3ccccc32)cc1", "AC50": "34.9 µM (active)"},
      {"smiles": "C[C@]12CC[C@@H]3c4ccc(O)cc4CC[C@H]3[C@@H]1CCC2=O", "outcome": "inactive"},
      {"smiles": "COc1cc(C(=O)NC2CCN(C)CC2)ccc1Nc1ncc2c(n1)N(C1CCCC1)CC(F)(F)C(=O)N2C", "outcome": "inactive"},
      {"smiles": "O=C(O)Cc1cc(I)c(Oc2ccc(O)c(I)c2)c(I)c1", "outcome": "inactive"},
      {"smiles": "Cc1oc2c(NC(=O)c3c(Cl)cccc3Cl)cccc2c1C(C)(C)O", "outcome": "inactive"},
      {"smiles": "O=CCCCC=O", "outcome": "inactive"},
      {"smiles": "CC[C@H](NC(=O)c1cc(F)ccc1NS(=O)(=O)c1cccc2cccnc12)c1ccccc1", "outcome": "inactive"},
      {"smiles": "O=c1ccc2ccccc2o1", "outcome": "inactive"},
      {"smiles": "c1ccc(C[n+]2cccc3ccccc32)cc1", "AC50": "178 µM (active)"}
    ]}
  ]
}
